Source: PubChem BioAssay (several laboratories)
Shown are actives, neighbours in structure and some others; about 4.9% of the full set was active somewhere.
TIM10 inh – growth inhibitors of isogenic TIM10 control yeast, primary screen, counter-screen for tim10-1 yeast inhibitor project, luminescence, uHTS. S. cerevisiae TIM10 strain growth, BacTiter-Glo luminescence, 24 h. inhibition, % at 10 µM. 330,000 compounds, 1.4% hits;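 active = inhibition of 40% or more at the single tested concentration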;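 also: wild-type TIM10 isogenic control strain grown at permissive 25 °C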
tim23-1 inh – growth inhibitors of tim23-1 mutant yeast, primary screen, luminescence, uHTS; S. cerevisiae tim23-1 growth, BacTiter-Glo luminescence, 24 h; inhibition, % at 20 µM; 330,000 compounds, 1.3% hits;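 active = growth inhibition of the mutant yeast at or above 50%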;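 also: temperature-sensitive mutant grown at 25 °C; plate controls were DMSO-treated mutant yeast for no effect and medium wells lacking yeast for full effect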
NALP3 yeast inh – NALP3 inflammasome inhibitors in reconstituted yeast, primary screen, luminescence, uHTS; 330,000 compounds, 0.39% hits; Yeast reconstituted NLRP3/ASC/caspase-1, beta-gal luminescence, 24 h; AID 2825, 2010; inhibition, % at 10 µM;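 active = inhibition of 50% or more; inactive = inhibition below 50%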;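 also: plate controls were induced DMSO wells for no effect and uninduced yeast grown without galactose for full effect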
tim10-1 inh – growth inhibitors of tim10-1 mutant yeast, primary screen, luminescence, uHTS | inhibition, % at 20 µM | S. cerevisiae tim10-1 ts strain growth, BacTiter-Glo, 24 h | 330,000 compounds, 2.2% hits;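 active = inhibition of at least 40%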;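 also: mutant grown at 25 °C; 0% = DMSO wells with yeast and 100% = wells holding no yeast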
SKKanGAS inh – S. pyogenes SKKanGAS growth inhibitors in kanamycin, primary screen, streptokinase expression inhibitor project, SKKanGAS strain, BacTiter-Glo luminescence; 6 h; inhibition, % at 7.5 µM; 300,000 compounds, 1.3% hits;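 active = mean replicate score, as percent of positive control median, at least 50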;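 also: strain carries kanamycin resistance gene driven by streptokinase promoter and grows in 40 µg/ml kanamycin; loss of luminescence reflects streptokinase promoter inhibition or plain growth inhibition; 0% = median of DMSO wells and 100% = positive control at its reference dose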
NALP1 inh – NALP1 inflammasome inhibitors in reconstituted yeast, colorimetric, S. cerevisiae, triplicate retest; S. cerevisiae NALP1/ASC/caspase-1 growth, X-gal OD620, 72 h; inhibition, % at 10 µM; 280,000 compounds, 0.61% hits; in the data active = inhibition mostly above about 24%, no sharp cut-off; inactive = mostly below about 32%
tim10-1 conf – growth inhibitors of tim10-1 mutant yeast, confirmation, single concentration, luminescence, S. cerevisiae | shares compounds with tim10-1 inh | S. cerevisiae tim10-1 ts strain growth, BacTiter-Glo, 24 h | inhibition, % at 20 µM | 7,400 compounds, 56% hits;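 active = inhibition of yeast growth at or above a set limit in either of two repeat tests at 20 µM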;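 also: tim10-1 mutant grown at permissive 25 °C to find synthetic lethal compounds; 0% = DMSO yeast wells and 100% = medium wells without yeast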
The depositor's hits bear a star; . = not tested or not shown.

SMILES | TIM10 inh | tim23-1 inh | NALP3 yeast inh | tim10-1 inh | SKKanGAS inh | NALP1 inh | tim10-1 conf
COc1cc(C=C(c2nc3ccccc3s2)c2nc3ccccc3s2)ccc1O | 35 | 28 | 27 | 51* | 18 | . | 39*
CCOc1cc(S(=O)(=O)N2CCCC2)c(C)cc1C | 12 | 15 | 39 | 11 | -8 | 17 | .
COc1ccc(CC(=O)OCC(=O)Nc2ncc(Cl)c(C)c2Cl)cc1 | 8 | 40 | 14 | 43* | . | . | 30*
O=C(/C=C/c1ccccc1)NC(NC(=S)Nc1cccc(O)c1)C(Cl)(Cl)Cl (stereo not given) | -4 | 4 | -13 | 30 | 16 | 5 | .
O=C(c1ccc2nc(-c3ccco3)c(-c3ccco3)nc2c1)N1CCN(c2ccccc2)CC1 | 19 | 15 | 31 | 42* | 21 | 10 | 33*
Cc1ccc(Oc2nc(C(F)(F)F)nc3ccccc23)cc1 | 6 | 10 | 12 | 4 | 27 | 32 | .
COC(=O)c1ccc(COC(=O)C2CCN(S(=O)(=O)c3ccccc3C(=O)OC)CC2)cc1 | 11 | 34 | 16 | 13 | . | . | .
O=C(Nc1ccccc1N1CCN(C(=O)c2ccc(Cl)cc2)CC1)c1ccc([N+](=O)[O-])o1 | 11 | 30 | 27 | 44* | 79* | 11 | 24
CCCCCCSC1=C(C#N)C(c2ccc(C)o2)CC(=O)N1 (stereo not given) | 24 | 32 | 20 | 41* | 8 | 5 | 7
CCOc1ccc(C(OC(=O)c2ccco2)C(=O)NCc2ccc(C)cc2)cc1 (stereo not given) | -9 | 23 | -6 | 43* | -6 | -3 | 12
COc1ccc(OC)c(NC(=O)COc2ccc(S(=O)(=O)N3CCCC3)cc2)c1 | 17 | 25 | 8 | 20 | 1 | -1 | .
Cc1cccc2c1nc(-c1ccccc1)n1cnnc21 | 0 | 26 | -12 | 40* | 10 | -12 | 24
Cc1ccc(-c2nc3ncccc3o2)cc1NC(=O)c1ccco1 | 6 | 8 | 19 | 9 | -4 | . | .
COc1ccc(OCC2NCCc3cc(OC)c(OC)cc32)cc1 (stereo not given) | 19 | 36 | 12 | 24 | 1 | 9 | .
N#CCSc1ccccc1NC(=O)CN1C(=O)C(=O)N(Cc2ccccc2)C1=O | -7 | -6 | 6 | -10 | . | . | .
Cc1ccc(C)c(N2CCN(C(=O)c3ccc(CS(=O)Cc4ccc(Cl)cc4)o3)CC2)c1 (stereo not given) | 4 | 16 | 5 | 46* | -1 | 31 | -3
CC(C)c1ccc2oc(-c3cc(N)ccc3O)nc2c1 | 4 | 49 | 9 | 52* | -3 | 13 | 33*
CCn1c(=N)n(CC(=O)c2ccc(Cl)c(Cl)c2)c2ccccc21 | 8 | 25 | 27 | 42* | 1 | 23 | 10
CCN1C(=NCc2ccco2)N[C@@H](c2cccc(F)c2)C(C(=O)OC)=C1C | 13 | 30 | 15 | 17 | -4 | 8 | .
Clc1cccc(Cl)c1CON/C=N/c1ncnc2sccc12 | -20 | -4 | 14 | -5 | 30 | 33 | .
CC(C)COc1ccc(C(=O)NNC(=O)c2ccc(=O)[nH]c2)cc1 | -1 | -2 | 9 | 5 | . | . | .
C=C(C)C(=O)NNc1ccccc1 | 8 | 48 | 9 | 41* | 9 | 27* | 37*
CCOc1ccc(/C=N/n2cc(-c3ccccc3)[nH]c2=S)cc1 | 21 | -3 | 14 | 42* | 16 | -11 | 15
N/C(=N\OC(=O)c1cccc(Cn2cc(C(F)(F)F)ccc2=O)c1)c1ccccc1 | 22 | 1 | 21 | 44* | -4 | 15 | 52*
Cc1ccc(NS(=O)(=O)c2ccc(-c3coc(C)n3)cc2)c(Br)c1 | 26 | 50 | 19 | 57* | 2 | 0 | 17
SMILES | TIM10 inh | tim23-1 inh | NALP3 yeast inh | tim10-1 inh | SKKanGAS inh | NALP1 inh | tim10-1 conf
COc1cc(/C=C/c2ccc3cccc([N+](=O)[O-])c3n2)ccc1OCC(=O)O | -5 | 23 | 4 | 8 | 10 | -22 | .
O=C(Nc1nccs1)c1ccc(Br)c(S(=O)(=O)N2CCOCC2)c1 | 8 | 29 | -18 | 48* | 6 | 6 | 32*
CCCN(CC(=O)Nc1ccccc1OC)C(=O)c1ccc2[nH]c3c(c2c1)CC(C)CC3 (stereo not given) | 23 | 43 | -12 | 41* | . | . | 30
CCCCn1c(/N=C/c2c[nH]c3ccccc23)nc2ccccc21 | 2 | 33 | 27 | 41* | 0 | 17 | 22
C=CCOc1ccc2c(c1)C(=NO)c1cc(OCC=C)ccc1-2 | -19 | 21 | 28 | 0 | -37 | 5 | .
CCOC(=O)c1cc(NC(=O)Nc2ccccc2OC)c(C)nc1C | 20 | 11 | 6 | 41* | -6 | 3 | 22
C/C(=N/NC(=O)C(C)n1nc(C)c([N+](=O)[O-])c1C)c1ccc(OCC(N)=O)cc1 (stereo not given) | 6 | -6 | 1 | -14 | 7 | . | .
COc1ccc(CN2C(=O)C(Cc3ccccc3)Nc3ncnc(N4CCc5ccccc5C4)c32)cc1 (stereo not given) | 13 | 35 | -5 | 28 | 23 | . | .
Cc1nn(-c2nnc(NCc3ccccc3)nn2)c(C)c1Br | 13 | 35 | 29 | 49* | -12 | 23 | 28
COc1ccc(-c2csc(NC3OC(=O)c4c3ccc(OC)c4OC)n2)cc1OC (stereo not given) | -4 | 0 | 26 | -8 | 0 | 13 | .
O=C(NNC(=S)Nc1ccc(Br)cc1)c1ccc(N2CCOCC2)c([N+](=O)[O-])c1 | 14 | 28 | 21 | 44* | 27 | 10 | 18
Cc1ccc(Cl)cc1N1CCN(C(=O)C2(S(=O)(=O)c3ccc(Cl)cc3)CC2)CC1 | 30 | 27 | 9 | 40* | 10 | 14 | 27
CCOc1ccc(NC(=O)c2cc(C3CC3)nc3c2cnn3C(C)C)cc1OC | -8 | 21 | 31 | -12 | . | . | .
CN(C)Cc1ccc(CNC(=O)COc2ccc3ccccc3c2)cc1 | 8 | 0 | -6 | -11 | -2 | 15 | .
CCOC(=O)c1c(NC(=O)CN2C(=O)NC3(CCCCC3C)C2=O)sc(C)c1CC (stereo not given) | -6 | 10 | 8 | -7 | -6 | . | .
Cc1ccccc1NC(=O)c1ccccc1NC(=O)c1cccs1 | 5 | 8 | 13 | 2 | 1 | 6 | .
CCC(C)N(C(=O)CSc1nnc2ccccn12)C1CCS(=O)(=O)C1 (stereo not given) | 1 | -12 | 17 | -4 | . | . | .
CCc1nc(SCc2nc3ccccc3[nH]2)c2oc3ccccc3c2n1 | 10 | 26 | 43 | 40* | 11 | -5 | 19
